# Screens deposited in PubChem by ICCB-Longwood Screening Facility, Harvard Medical School.
# VACV E9 pol inh – blocks vaccinia virus processive DNA synthesis; normalized absorbance, % (test concentration not listed); in vitro processive DNA synthesis, absorbance read-out; stronger effect = lower value; 0.94% of 46,000 active; in the data active means normalized absorbance mostly below about 85%, no sharp cut-off; inactive means mostly above about 86%
# * hit, by the source's call. This is one part of a sample in which hits are shown more often than they occur.
SMILES,VACV E9 pol inh
Cn1cc(Br)c(N2C(=O)C=CC2=O)n1,102
c1cc2c3c(cccc3c1)NC(c1ccncc1)N2,93
O=C(O)c1ccc2c(c1)NC(=O)C(CSCc1ccccc1Cl)N2 (stereo not drawn),39*
CN1CCN(CCNC(=O)c2cc3c(=O)n(C)c4ccccc4c3n2C)CC1,62*
O=C(O)CCCC(=O)Nc1nc2ccccc2[nH]1,97
COc1ccc(C2=NC(c3ccncc3)=Nc3ccc(C(C)C)cc3N2)cc1OC,92
CCN1CCN(CCCNC(=O)c2ccc3nc(/C=C(\O)c4ccc(OC)cc4)c(=O)[nH]c3c2)CC1,48*
CC(N)C(=O)NC(Cc1ccccc1)C(=O)O (stereo not drawn),100
CC(=O)Nc1ccc(N=Cc2ccc(OC(=O)c3ccccc3Br)cc2O)cc1,82*
COc1ccc2c(c1)c1ccccc1n2C,67*
Cc1ccccc1/C(N)=N\O,102
O=C(NCC1CCCO1)c1cc2sc3ccccc3c2s1 (stereo not drawn),66*
CN(C)Cc1cc2ccccc2[nH]1,100
Cc1ccc(C(=O)c2cccs2)s1,99
CCOc1cc(/C=C2/SC(=S)NC2=O)cc(Br)c1O,69*
CC(C)C(=O)Nc1nc(-c2ccccc2)cs1,102
O=S(=O)(c1ccccc1F)N1CC=C(c2ccccc2)CC1,113
C[n+]1ccc(/C=C/c2ccccc2O)c2ccccc21,100
O=C(O)/C=C/c1ccc(Br)o1,72*
O=S(=O)(c1cc(OCC(F)(F)F)ccc1OCC(F)(F)F)n1cccc1,106
COc1ccc(Nc2nc(N3CCN(C)CC3)nc3ccccc23)c(OC)c1,53*
CCOc1cc(C=C2C(=O)NC(=S)NC2=O)cc(Br)c1OCc1ccc(Cl)cc1,100
COc1ccc2cc3cc(C(=O)NCCN(C)C)oc3nc2c1,40*
CCOC(=O)C1CCCN(C(=O)CSc2ccc3ccccc3c2)C1 (stereo not drawn),94
Cc1ccc2c(c1)c(C)c(C)n2CC(O)CN1CCCCC1 (stereo not drawn),105
SMILES,VACV E9 pol inh
O=C(/C=C/c1ccc(Br)o1)Nc1nccs1,101
CCCCC(Sc1ccc2nnc(-c3ccc(F)cc3)n2n1)C(=O)O (stereo not drawn),97
O=C(NCC1CCCO1)c1cc2c(s1)CCC2 (stereo not drawn),103
CC(C)OC(=O)c1ccc2[nH]c3c(c2c1)CCCC3,103
Cc1ccc(C(=O)CC(c2ccccc2)C(C#N)C#N)cc1 (stereo not drawn),98
Cc1ccc(Cl)cc1NC(=O)COC(=O)c1ccc(Br)o1,93
COc1cccc(OC)c1CN(C)C(=O)c1cnc(SC)cc1C(F)(F)F,91
CCOC(=O)c1[nH]c2ccccc2c1NC=O,84
CCOc1ccc(C(=O)Nc2nnc(C(C)C)s2)cc1,102
CCOC(=O)c1ccc(NC(=O)c2ccc(Cl)cc2)cc1,99
O=C(CSc1ncnc2sc3c(c12)CCCC3)Nc1ccccc1,102
CSc1ncc(C(=O)O)c(-c2ccccc2)n1,100
CC(C)[C@@H]1NC(=O)[C@H](Cc2ccccc2)NC(=O)[C@@H](CC(=O)O)NC(=O)CNC(=O)[C@H](CCCN=C(N)N)NC1=O,101
COC(=O)CSC1=C(C#N)C(=O)NC(c2ccccc2O)S1 (stereo not drawn),91
Cc1[nH]c(=O)[nH]c(=O)c1S(=O)(=O)NCc1ccccn1,100
NC(=O)c1cc(S(=O)(=O)NC2CCCCCCC2)cs1,98
CCn1cc(C(=O)O)c(=O)c2cc(F)c(N3CCNCC3)cc21,77*
Cc1ccc2c(c1)-c1onc(C(=O)NC3CCCc4ccccc43)c1CO2 (stereo not drawn),100
CCCOc1ccc2cc(C(=O)c3ccccc3)c(=N)oc2c1,108
COc1ccc(-c2ccnc(SCC(=O)c3ccc(Cl)cc3)n2)cc1,99
CC(C)(C)c1cc(O)cc(C(C)(C)C)c1CN1CCN(CCN)CC1,100
C(=NCc1cccnc1)c1ccc2c(c1)OCO2,106
CCN(C(=O)CSc1nc2ccccc2s1)C1CCCCC1,90
CCN(Cc1ccccc1)c1ccc(/C=N/n2cnnc2)cc1,104
COC(=O)c1c2c(n3cc4ccccc4cc13)C(=O)c1ccccc1C2=O,99
SMILES,VACV E9 pol inh
S=c1cc(-c2ccccc2)ss1,84
CCN1CCN(c2ccc(NC(=O)c3cccc(Br)c3)cc2)CC1,97
Cc1csc2sc(C=NCc3cccs3)c(C)c12,63*
Cc1cc(C)cc(NC(=S)N(CCCN2CCOCC2)C(C)c2cc3ccccc3o2)c1 (stereo not drawn),108
CN(C)c1ccc(NC(=O)COC(=O)Cc2ccc(Br)cc2)cc1,84
CN(C)c1ccc(C(=C2C=CC(=[N+](C)C)C=C2)c2ccc(N(C)C)cc2)cc1,49*
CS(=O)(=O)c1nc(Oc2cccc(C(F)(F)F)c2)cc(Oc2cccc(C(F)(F)F)c2)n1,100
NC(=O)c1ccccc1-n1ccnc1,111
CN1CCN(Cc2coc3ccccc3c2=O)CC1,100
CC1Cc2cc(/C=C3\N=C(c4ccccc4F)OC3=O)ccc2O1 (stereo not drawn),100
Cc1nc2cc(-c3ccccc3)nn2c(C)c1CCC(=O)N1CCc2ccccc21,90
O=C(Cn1c(=O)n2nc(-c3ccccc3)nc2c2ccccc21)c1ccc(Br)cc1,104
C=CCN(c1ccccc1C1=N/C(=C\c2ccc(C)cc2)C(=O)O1)S(=O)(=O)c1ccc(C)cc1,105
CC(C)Cn1c(=S)[nH]c2ccccc21,99
NC(=O)c1cnn(-c2ccc(C(F)(F)F)cn2)c1N,97
Cc1ccnc(NC(=O)c2cc(-c3ccc(C)c(C)c3)n[nH]2)c1,92
N#Cc1ccc(Cl)cc1N=Cc1cccs1,96
Nc1nonc1OCc1ccc2c(c1)OCO2,100
Cc1cc2ccccc2c(N=Cc2cc(Br)cc(Br)c2O)c1C#N,81
COc1ccc2cc3cc(C(=O)NC4CCCC(C)C4C)oc3nc2c1 (stereo not drawn),101
CC1CCN(C(=O)c2cc3c(s2)-c2ccc(Cl)cc2SC3)CC1,96
CN(C)/C=C/C(=O)c1ccc2c(c1)CCO2,98
Cc1c(CC(=O)O)c(=O)oc2c(C)c3occ(C(C)(C)C)c3cc12,98
CC(C)NC(=O)CCn1c(=O)sc2ccccc21,84
Cc1ccc2nc(Nc3cccc(C(F)(F)F)c3)c(C#N)cc2c1,104
SMILES,VACV E9 pol inh
O=C(O)c1cccc(N2C(=O)/C(=C/c3ccccc3)SC2=S)c1,90*
Cc1ccc(CSc2nc3ccncc3n2CC(=O)N(C)c2ccccc2)cc1,101
NC(=Nc1ccccc1)NC(=O)c1nc(Cl)c(N)nc1N,51*
N#Cc1c(/N=C/c2cccn2-c2ccc(S(N)(=O)=O)cc2)sc2c1CCCC2,100
Cc1cc(C)cc(C(=O)Nc2ncn[nH]2)c1,102
O=C(Nc1nc2c(s1)Cc1ccccc1-2)C1=COCCO1,87
CC1Sc2cc(S(=O)(=O)N3CCC(Cc4ccccc4)CC3)ccc2NC1=O (stereo not drawn),101
O=C(O)CCn1c(=O)n(CCC(=O)O)c2c(Cl)cc(Cl)cc21,99
Cc1ccc(S(=O)(=O)Nc2c(-c3ccccc3)c3cc(C)ccc3[nH]c2=O)cc1,94
c1ccc(-c2nc(NCc3cccnc3)c3ccccc3n2)cc1,102
Cc1ccc(Sc2cnc3ccccc3n2)cc1,119
Cc1ccc2[nH]c(=O)c(CN3CCOCC3)c(-c3ccccc3)c2c1,67*
CC(=O)Oc1ccccc1OCC(=O)c1ccccc1,104
Cc1ccc(C)n1C(CC(=O)O)C1CCCCC1 (stereo not drawn),70*
OCc1ccc(OCc2cnc(Cl)s2)cc1,100
O=C(O)c1cccc(-c2ccc(/C=c3/sc4nc5ccccc5n4c3=O)o2)c1,100
CCOC(=O)c1ccc2c(c1)c(C)c(C)n2Cc1ccccc1,99
CN1C(=O)/C(=C2\SC(=S)N(c3ccc(C(=O)O)cc3)C2=O)c2ccccc21,92
O=C(Nc1nnc(SCc2ccccc2)s1)c1ccccc1Cl,100
Cc1cc(N2CCC(C(=O)N3CCOCC3)CC2)n2nc(C)c(-c3ccc(Cl)cc3)c2n1,102
